From publication PMC7862700, “An all-to-all approach to the identification of sequence-specific readers for epigenetic DNA modifications on cytosine” come the findings set out here.

What all share (test): DAPPL (digital affinity profiling via proximity ligation, sequencing); 10 mM Tris-HCl pH 7.5, 50 mM NaCl, 1 mM DTT, 4% glycerol, room temperature, 30 min; GST-TFs on glutathione beads, 16-mer random dsDNA library, 0.1% formaldehyde crosslink after washing; high values mean tight binding
In one test the target is T1, FEV (Homo sapiens, UniProt Q99581 1-238).
T1 sequence: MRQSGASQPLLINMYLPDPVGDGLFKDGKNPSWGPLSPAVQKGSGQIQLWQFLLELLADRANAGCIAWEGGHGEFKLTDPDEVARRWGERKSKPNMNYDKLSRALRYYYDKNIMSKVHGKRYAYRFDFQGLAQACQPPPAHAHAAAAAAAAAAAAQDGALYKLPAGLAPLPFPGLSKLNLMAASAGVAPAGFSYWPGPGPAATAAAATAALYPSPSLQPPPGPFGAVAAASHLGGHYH
To be noted: protein: recombinant; tags: N-terminal GST; dsDNA, one strand shown. An outline of the steps:
(§1)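 Human transcription factors carrying a GST fusion were produced in yeast, bound to glutathione beads, tagged with DNA barcodes and pooled together with a tag-only sample. Each pool was held with 200 nmole of a random double-stranded 16-mer DNA library in Tris/NaCl/DTT/glycerol buffer for 30 min at room temperature, then washed, crosslinked in 0.1% formaldehyde, proximity-ligated with BsaI/T4 ligase (1 h, 37 °C), PCR-amplified and sequenced on an Illumina NextSeq500. Binding signal is the read frequency of each hexamer for a given factor divided by its frequency in the tag-only sample.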

For the next test, the target named is ETV5 (Homo sapiens, UniProt P41161 1-510). To be noted: protein: recombinant; tags: N-terminal GST; dsDNA, one strand shown. The gist of the method:
as §1

The target of the next test is HSF1 (Homo sapiens, UniProt Q00613 1-529). The note with it: protein: recombinant; tags: N-terminal GST; chain copies: 3; dsDNA, one strand shown. An outline of the steps: as §1
A further test addresses T2, SPIC (Homo sapiens, UniProt Q8N5J4 1-248).
T2 sequence: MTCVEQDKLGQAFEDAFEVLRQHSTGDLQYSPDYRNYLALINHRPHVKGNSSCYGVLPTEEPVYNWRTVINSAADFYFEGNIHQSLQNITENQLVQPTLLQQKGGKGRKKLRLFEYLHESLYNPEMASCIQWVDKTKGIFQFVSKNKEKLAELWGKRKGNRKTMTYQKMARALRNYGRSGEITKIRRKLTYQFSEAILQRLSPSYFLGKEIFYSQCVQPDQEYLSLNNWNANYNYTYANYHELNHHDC
To be noted: protein: recombinant; tags: N-terminal GST; dsDNA, one strand shown. An outline of the steps: as §1

The target in a further test is ELF4 (Homo sapiens, UniProt Q99607 1-663). The note with it: protein: recombinant; tags: N-terminal GST; dsDNA, one strand shown. An outline of the steps: as §1
In another test the target is T3, ELK4 (Homo sapiens, UniProt P28324-2 1-405).
T3 sequence: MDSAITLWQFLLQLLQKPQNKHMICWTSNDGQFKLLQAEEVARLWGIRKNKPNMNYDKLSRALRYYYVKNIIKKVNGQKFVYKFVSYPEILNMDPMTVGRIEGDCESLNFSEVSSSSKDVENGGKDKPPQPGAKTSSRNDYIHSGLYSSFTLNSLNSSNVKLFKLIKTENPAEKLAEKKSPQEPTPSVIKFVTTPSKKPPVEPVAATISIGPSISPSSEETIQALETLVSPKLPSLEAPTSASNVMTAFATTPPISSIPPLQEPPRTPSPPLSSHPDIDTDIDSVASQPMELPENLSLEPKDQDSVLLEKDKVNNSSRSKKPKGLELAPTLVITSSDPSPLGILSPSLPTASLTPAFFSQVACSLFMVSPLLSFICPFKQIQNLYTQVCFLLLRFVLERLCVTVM
The note with it: protein: recombinant; tags: N-terminal GST; dsDNA, one strand shown. The gist of the method: as §1

A further test concerns the target T4, ETV2 (Homo sapiens, UniProt O00321 1-342).
T4 sequence: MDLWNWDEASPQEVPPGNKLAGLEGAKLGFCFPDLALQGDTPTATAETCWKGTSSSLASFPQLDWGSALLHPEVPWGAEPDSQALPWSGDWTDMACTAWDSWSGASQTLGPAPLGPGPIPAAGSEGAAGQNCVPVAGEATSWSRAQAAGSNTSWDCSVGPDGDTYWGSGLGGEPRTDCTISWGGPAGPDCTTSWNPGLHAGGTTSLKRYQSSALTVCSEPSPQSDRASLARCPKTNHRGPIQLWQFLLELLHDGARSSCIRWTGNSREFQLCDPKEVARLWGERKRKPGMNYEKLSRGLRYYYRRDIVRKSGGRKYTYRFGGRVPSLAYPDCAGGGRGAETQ
The note with it: protein: recombinant; tags: N-terminal GST; dsDNA, one strand shown. The gist of the method:
as §1

The next test deals with T5, ELF3 (Homo sapiens, UniProt P78545 1-371).
T5 sequence: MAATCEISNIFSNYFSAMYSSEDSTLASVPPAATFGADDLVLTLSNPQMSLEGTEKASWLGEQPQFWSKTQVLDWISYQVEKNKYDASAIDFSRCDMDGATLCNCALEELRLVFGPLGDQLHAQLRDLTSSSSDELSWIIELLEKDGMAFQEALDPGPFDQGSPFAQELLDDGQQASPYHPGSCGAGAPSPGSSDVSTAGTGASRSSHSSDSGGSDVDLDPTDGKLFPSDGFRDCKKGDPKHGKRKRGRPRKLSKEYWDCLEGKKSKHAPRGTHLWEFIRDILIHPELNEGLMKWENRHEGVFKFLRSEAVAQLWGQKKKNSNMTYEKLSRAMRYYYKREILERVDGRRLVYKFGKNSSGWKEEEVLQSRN
The note with it: protein: recombinant; tags: N-terminal GST; dsDNA, one strand shown. An outline of the steps: as §1

A further test deals with CRX (Homo sapiens, UniProt O43186 1-299). The note with it: protein: recombinant; tags: N-terminal GST; dsDNA, one strand shown. An outline of the steps: as §1
The next test addresses ETV1 (Homo sapiens, UniProt P50549 1-477). To be noted: protein: recombinant; tags: N-terminal GST; dsDNA, one strand shown. The gist of the method:
as §1

In a further test the target is T6, ERF (Homo sapiens, UniProt P50548 1-548).
T6 sequence: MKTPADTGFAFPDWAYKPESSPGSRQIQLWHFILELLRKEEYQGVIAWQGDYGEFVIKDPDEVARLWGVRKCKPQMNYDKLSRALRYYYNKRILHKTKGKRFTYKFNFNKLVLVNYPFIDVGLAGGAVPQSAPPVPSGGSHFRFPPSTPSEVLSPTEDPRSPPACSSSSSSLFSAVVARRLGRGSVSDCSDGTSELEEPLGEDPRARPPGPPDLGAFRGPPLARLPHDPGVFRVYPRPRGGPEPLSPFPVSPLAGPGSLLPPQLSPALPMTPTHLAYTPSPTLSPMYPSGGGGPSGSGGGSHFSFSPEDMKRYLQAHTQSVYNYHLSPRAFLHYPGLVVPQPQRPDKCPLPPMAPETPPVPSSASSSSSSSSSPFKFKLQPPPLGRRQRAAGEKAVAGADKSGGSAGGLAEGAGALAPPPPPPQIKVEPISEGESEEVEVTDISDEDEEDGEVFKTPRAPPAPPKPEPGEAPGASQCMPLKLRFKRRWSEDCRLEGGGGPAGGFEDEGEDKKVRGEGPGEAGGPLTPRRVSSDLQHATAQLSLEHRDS
To be noted: protein: recombinant; tags: N-terminal GST; dsDNA, one strand shown. The gist of the method: as §1

In another test the target is T7, ETV3L (Homo sapiens, UniProt Q6ZN32 1-361).
T7 sequence: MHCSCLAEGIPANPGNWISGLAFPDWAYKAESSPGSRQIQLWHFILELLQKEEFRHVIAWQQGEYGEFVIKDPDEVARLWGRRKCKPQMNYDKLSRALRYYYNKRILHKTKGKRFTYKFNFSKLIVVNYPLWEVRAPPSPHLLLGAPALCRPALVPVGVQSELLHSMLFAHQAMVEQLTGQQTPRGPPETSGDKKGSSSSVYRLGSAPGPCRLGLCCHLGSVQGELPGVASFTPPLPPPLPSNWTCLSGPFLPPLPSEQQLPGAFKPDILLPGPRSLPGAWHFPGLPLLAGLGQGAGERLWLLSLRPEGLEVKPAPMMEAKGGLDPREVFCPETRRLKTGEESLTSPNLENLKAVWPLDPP
The note with it: protein: recombinant; tags: N-terminal GST; dsDNA, one strand shown. The gist of the method: as §1

The next test addresses T8, ETS2 (Homo sapiens, UniProt P15036 1-469).
T8 sequence: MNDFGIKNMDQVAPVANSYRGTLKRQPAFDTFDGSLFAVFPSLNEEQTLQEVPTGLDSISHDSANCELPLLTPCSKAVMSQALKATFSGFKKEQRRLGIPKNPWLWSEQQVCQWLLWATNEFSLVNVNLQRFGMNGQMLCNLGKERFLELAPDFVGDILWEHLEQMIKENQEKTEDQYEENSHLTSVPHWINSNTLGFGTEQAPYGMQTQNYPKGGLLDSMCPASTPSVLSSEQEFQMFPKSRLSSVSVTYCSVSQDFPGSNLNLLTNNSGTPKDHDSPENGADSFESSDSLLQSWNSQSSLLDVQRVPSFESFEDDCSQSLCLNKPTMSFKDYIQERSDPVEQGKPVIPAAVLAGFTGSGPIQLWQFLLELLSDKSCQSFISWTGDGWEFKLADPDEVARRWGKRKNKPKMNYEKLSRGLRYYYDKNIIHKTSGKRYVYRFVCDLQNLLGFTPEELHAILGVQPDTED
The note with it: protein: recombinant; tags: N-terminal GST; dsDNA, one strand shown. The gist of the method: as §1

For the next test, the target named is T9, SPDEF (Homo sapiens, UniProt O95238 1-335).
T9 sequence: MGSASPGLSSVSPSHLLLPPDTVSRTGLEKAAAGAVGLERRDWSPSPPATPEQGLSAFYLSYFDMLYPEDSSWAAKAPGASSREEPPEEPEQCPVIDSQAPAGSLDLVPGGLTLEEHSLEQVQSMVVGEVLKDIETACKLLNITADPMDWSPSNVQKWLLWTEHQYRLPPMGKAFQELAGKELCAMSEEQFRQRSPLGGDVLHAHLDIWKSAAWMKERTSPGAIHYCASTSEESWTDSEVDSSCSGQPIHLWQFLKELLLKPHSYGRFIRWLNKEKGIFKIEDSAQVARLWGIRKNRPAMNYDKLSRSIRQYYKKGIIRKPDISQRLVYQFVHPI
The note with it: protein: recombinant; tags: N-terminal GST; dsDNA, one strand shown. The gist of the method: as §1

The next test deals with T10, ETV7 (Homo sapiens, UniProt Q9Y603 1-341).
T10 sequence: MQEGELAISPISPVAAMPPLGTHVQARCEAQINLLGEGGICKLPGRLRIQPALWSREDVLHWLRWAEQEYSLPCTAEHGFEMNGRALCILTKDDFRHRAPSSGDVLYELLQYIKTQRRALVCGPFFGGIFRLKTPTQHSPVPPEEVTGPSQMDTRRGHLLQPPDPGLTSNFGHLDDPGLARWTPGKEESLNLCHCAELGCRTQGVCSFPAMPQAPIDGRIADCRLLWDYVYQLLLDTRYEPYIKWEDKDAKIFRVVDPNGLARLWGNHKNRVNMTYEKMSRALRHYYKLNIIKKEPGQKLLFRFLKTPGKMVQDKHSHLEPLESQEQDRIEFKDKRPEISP
The note with it: protein: recombinant; tags: N-terminal GST; dsDNA, one strand shown. The gist of the method:
as §1

The next test deals with T11, ELF5 (Homo sapiens, UniProt Q9UKW6-2 1-255).
T11 sequence: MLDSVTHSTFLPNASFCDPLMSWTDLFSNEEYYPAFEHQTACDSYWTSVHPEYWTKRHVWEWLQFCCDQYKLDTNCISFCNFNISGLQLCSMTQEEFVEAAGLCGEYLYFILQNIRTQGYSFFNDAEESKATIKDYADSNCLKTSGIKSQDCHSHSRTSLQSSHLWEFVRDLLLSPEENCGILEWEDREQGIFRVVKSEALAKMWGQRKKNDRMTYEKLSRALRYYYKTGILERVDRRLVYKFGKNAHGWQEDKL
The note with it: protein: recombinant; tags: N-terminal GST; dsDNA, one strand shown. The gist of the method: as §1

A further test has as its target T12, ETV3 (Homo sapiens, UniProt P41162-2 1-143).
T12 sequence: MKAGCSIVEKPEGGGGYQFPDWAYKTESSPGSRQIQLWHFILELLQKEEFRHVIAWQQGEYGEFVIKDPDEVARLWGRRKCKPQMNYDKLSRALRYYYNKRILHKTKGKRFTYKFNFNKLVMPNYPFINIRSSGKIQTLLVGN
The note with it: protein: recombinant; tags: N-terminal GST; dsDNA, one strand shown. The gist of the method: as §1

The target of a further test is ETV6 (Homo sapiens, UniProt P41212 1-452). To be noted: protein: recombinant; tags: N-terminal GST; dsDNA, one strand shown. An outline of the steps: as §1
Sequence of ETV6 (P41212 whole entry): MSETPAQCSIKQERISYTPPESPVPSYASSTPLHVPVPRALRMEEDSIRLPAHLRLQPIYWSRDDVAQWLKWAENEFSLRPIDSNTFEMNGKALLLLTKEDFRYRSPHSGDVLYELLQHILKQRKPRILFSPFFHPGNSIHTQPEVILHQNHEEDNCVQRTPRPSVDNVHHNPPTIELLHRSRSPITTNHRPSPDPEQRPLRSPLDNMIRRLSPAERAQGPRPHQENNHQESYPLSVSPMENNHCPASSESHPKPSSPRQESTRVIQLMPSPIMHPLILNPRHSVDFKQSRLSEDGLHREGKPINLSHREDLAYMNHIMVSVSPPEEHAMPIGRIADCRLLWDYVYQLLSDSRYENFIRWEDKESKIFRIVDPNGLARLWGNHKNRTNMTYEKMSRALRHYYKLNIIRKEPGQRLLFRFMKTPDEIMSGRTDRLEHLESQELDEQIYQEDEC

Sequence of ELF4 (Q99607 whole entry): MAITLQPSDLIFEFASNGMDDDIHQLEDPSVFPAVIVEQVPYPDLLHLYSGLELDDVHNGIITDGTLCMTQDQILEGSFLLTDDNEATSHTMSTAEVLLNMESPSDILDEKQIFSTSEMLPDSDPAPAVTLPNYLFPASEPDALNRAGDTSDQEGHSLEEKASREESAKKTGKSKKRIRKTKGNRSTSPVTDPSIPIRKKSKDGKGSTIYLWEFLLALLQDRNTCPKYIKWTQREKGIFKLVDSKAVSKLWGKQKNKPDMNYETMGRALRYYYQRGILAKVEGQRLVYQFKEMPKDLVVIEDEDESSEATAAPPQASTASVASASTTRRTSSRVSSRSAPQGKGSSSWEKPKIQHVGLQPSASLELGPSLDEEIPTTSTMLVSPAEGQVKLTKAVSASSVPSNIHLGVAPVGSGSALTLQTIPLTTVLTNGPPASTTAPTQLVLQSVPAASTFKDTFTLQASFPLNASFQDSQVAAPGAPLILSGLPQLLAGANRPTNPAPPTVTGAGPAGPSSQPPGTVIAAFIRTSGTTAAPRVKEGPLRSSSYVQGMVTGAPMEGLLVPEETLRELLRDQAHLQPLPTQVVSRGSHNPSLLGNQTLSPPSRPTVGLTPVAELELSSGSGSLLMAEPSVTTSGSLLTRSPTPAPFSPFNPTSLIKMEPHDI
Sequence of CRX (O43186 whole entry): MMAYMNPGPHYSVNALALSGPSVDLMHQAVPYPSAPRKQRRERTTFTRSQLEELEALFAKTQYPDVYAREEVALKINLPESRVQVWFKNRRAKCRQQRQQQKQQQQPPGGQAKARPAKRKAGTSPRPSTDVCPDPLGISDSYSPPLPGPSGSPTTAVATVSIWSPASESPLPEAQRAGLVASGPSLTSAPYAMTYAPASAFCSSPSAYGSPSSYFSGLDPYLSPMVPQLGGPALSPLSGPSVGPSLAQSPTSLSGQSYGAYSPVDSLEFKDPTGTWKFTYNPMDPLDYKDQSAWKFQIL
Sequence of HSF1 (Q00613 whole entry): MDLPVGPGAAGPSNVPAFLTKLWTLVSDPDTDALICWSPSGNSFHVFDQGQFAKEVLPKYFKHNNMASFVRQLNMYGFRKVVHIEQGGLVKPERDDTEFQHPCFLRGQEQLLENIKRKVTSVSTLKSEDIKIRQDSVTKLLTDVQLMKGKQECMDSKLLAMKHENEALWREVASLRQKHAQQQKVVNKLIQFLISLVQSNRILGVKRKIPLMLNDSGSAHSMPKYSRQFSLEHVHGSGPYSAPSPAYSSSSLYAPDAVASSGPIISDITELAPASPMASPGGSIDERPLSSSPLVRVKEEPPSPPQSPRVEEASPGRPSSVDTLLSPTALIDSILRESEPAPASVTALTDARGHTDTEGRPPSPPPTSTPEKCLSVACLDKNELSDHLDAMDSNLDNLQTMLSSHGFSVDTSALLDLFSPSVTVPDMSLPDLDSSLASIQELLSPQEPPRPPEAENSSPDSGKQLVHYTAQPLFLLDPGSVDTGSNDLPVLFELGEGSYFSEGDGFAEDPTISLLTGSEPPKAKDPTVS
Sequence of ETV5 (P41161 whole entry): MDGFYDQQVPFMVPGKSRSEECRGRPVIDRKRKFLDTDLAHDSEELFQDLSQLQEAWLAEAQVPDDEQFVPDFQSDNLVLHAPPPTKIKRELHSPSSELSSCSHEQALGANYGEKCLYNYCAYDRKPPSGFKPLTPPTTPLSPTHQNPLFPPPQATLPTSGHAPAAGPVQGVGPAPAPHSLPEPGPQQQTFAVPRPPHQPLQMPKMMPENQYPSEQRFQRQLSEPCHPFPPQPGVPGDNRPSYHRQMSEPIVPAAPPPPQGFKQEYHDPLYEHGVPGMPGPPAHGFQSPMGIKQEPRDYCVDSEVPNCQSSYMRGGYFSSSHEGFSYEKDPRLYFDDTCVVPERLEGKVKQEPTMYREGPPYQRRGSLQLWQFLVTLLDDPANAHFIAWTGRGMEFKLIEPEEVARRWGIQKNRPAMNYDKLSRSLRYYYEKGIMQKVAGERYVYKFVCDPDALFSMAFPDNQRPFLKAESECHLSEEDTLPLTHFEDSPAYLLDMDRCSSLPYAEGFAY
Sequence of ETV1 (P50549 whole entry): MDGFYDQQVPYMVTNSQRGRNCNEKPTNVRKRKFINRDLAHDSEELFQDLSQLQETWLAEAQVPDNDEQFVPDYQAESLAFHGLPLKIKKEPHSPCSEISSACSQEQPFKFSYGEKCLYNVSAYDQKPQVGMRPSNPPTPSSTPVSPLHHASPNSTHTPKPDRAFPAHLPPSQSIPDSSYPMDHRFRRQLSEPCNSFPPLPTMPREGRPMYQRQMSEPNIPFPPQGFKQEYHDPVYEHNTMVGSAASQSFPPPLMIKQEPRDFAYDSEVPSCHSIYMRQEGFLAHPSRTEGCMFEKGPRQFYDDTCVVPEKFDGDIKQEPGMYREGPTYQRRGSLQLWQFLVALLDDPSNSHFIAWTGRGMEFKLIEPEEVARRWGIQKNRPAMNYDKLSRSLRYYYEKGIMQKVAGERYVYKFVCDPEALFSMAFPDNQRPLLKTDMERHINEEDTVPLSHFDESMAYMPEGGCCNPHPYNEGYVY

Consider TTTACA, for which the binding signal was 1.2 fold enrichment (6-mer frequency, TF over GST control) with FEV; 1.19 fold enrichment (6-mer frequency, TF over GST control) in the test with ETV5; 1.32 fold enrichment (6-mer frequency, TF over GST control) with HSF1; 1.19 fold enrichment (6-mer frequency, TF over GST control) with SPIC; 1.26 fold enrichment (6-mer frequency, TF over GST control) with ELF4; 1.32 fold enrichment (6-mer frequency, TF over GST control) in the test with ELK4. In addition, the binding signal with ETV2 is 1.26 fold enrichment (6-mer frequency, TF over GST control); with ELF3 it was 1.4 fold enrichment (6-mer frequency, TF over GST control); with CRX it was 1.55 fold enrichment (6-mer frequency, TF over GST control); with ETV1, 1.3 fold enrichment (6-mer frequency, TF over GST control); with ERF, 1.28 fold enrichment (6-mer frequency, TF over GST control); with ETV3L, 1.23 fold enrichment (6-mer frequency, TF over GST control). Moreover, the binding signal is 1.25 fold enrichment (6-mer frequency, TF over GST control) with ETS2; 1.15 fold enrichment (6-mer frequency, TF over GST control) in the test with SPDEF; 1.22 fold enrichment (6-mer frequency, TF over GST control) in the test with ETV7; 1.22 fold enrichment (6-mer frequency, TF over GST control) with ELF5; 1.22 fold enrichment (6-mer frequency, TF over GST control) in the test with ETV3; 1.17 fold enrichment (6-mer frequency, TF over GST control) in the test with ETV6.
